Screening data as filed in PubChem BioAssay.
The entries come from a sample that favours hits as a whole.
CBX7 AlphaScr = inhibitors of human CBX7 binding to H3K27me3 peptide | AID 1224903 | hit rate 1.1% among 66,000 | normalised signal (fraction of DMSO) (concentration not given with the values) | O95931 | AlphaScreen His6-CBX7 / biotin-H3K27me3 peptide binding; active compounds read low; in the data active = normalised signal below about 0.5
Target sequence (O95931 whole entry, looked up): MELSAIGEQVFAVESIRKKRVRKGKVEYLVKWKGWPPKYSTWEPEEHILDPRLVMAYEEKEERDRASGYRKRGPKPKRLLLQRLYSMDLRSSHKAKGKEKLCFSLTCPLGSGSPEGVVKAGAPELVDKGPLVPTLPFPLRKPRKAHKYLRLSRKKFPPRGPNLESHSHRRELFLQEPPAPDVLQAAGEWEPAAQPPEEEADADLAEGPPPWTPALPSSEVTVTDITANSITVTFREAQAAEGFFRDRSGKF
Active calls of the source: *; ! = a repeat was not active.

What do the screens show for `COC(=O)c1c[nH]n2c(NC3CCCCCC3)c(-c3ccc(F)cc3)nc12`?
CBX7 AlphaScr: 0.448*

What do the screens show for `O=C(Nc1nc(-c2ccccn2)cs1)c1ccc(N2C(=O)CCC2=O)cc1`?
CBX7 AlphaScr: 0.0715*

Results for COCCNC(=O)c1nn(-c2ccccc2OC)c(=O)c2ccccc12 ?
CBX7 AlphaScr: 1.01

Results for O=C(COc1ccccc1)Nc1ncc(Cc2cc(Cl)ccc2Cl)s1 ?
CBX7 AlphaScr: 1.03

How did O=C(CN1CCCCC1)Nc1c2c(nc3c1CCC3)CCCC2 do in these assays?
CBX7 AlphaScr: 0.446*

How did Clc1ccc(-c2nc3ncccn3c2Nc2ccc3c(c2)OCCO3)cc1 do in these assays?
CBX7 AlphaScr: 0.854

Results for COc1cc2c(c(OC)c1)C(c1ccc(-c3ccccc3)cc1)CC(=O)N2 (stereo not given) ?
CBX7 AlphaScr: 0.912

How did O=C(C1CC1)N1CCc2cc(S(=O)(=O)NCCN3CCN(c4ccccc4F)CC3)ccc21 do in these assays?
CBX7 AlphaScr: 0.953

Results for Cc1[nH]c2ccccc2c1CCNS(=O)(=O)c1ccc(Cl)c(C(=O)Nc2ccccc2)c1 ?
CBX7 AlphaScr: 0.571

How did CCOC(=O)c1cnc2ccc(C)cc2c1Nc1ccc(OC)cc1OC do in these assays?
CBX7 AlphaScr: 0.866

Results for COc1cc(C2C(=O)N(C3CCCCC3)CC(=O)N2Cc2ccc(F)cc2)ccc1OC(C)C (stereo not given) ?
CBX7 AlphaScr: 1

How did O=C(O)c1ccc2c(c1)N(Cc1c(F)cccc1Cl)C(=O)c1ccccc1S2 do in these assays?
CBX7 AlphaScr: 1.08

How did CCC(=C(c1ccc(OC)cc1)c1ccc(OC)cc1)c1cn(CC(O)CN2CCN(C)CC2)c2ccccc12 (stereo not given) do in these assays?
CBX7 AlphaScr: 0.349*

How did COc1ccc(NC(=O)CSc2nnc(Cc3cc(=O)[nH]c(=O)[nH]3)n2-c2ccc(OC)cc2)cc1 do in these assays?
CBX7 AlphaScr: 1.01

Results for CCC1Oc2ccc(Cl)cc2N(CC(=O)NC2CC2)C1=O (stereo not given) ?
CBX7 AlphaScr: 0.97

Results for CCCn1cnc2cc(NCc3ccc(OC)c(OC)c3)ccc21 ?
CBX7 AlphaScr: 0.809

Results for Cc1ccc2c(c1)N(CC(=O)NCCCN1CCOCC1)C(=O)CO2 ?
CBX7 AlphaScr: 1.05

What do the screens show for `Cc1ccc(C(=O)Nc2sc3c(c2C(=O)N2CCCC2)CCCCC3)cc1`?
CBX7 AlphaScr: 0.986

Results for COc1ccccc1C(=O)Nc1cccc(-c2nc3ccccc3o2)c1C ?
CBX7 AlphaScr: 1.03

What do the screens show for `Cc1c(C)n(CC(O)CN2CCCCCC2)c2ccccc12` (stereo not given)?
CBX7 AlphaScr: 1.01

Results for CCOC(CNC(=O)CSCc1nc(-c2ccc(OC)cc2)oc1C)OCC ?
CBX7 AlphaScr: 1.06

How did Fc1ccc(-c2[nH]c(-c3c[nH]c4ccc(Br)cc34)nc2-c2ccccc2)cc1 do in these assays?
CBX7 AlphaScr: 0.455*

How did COCCCNC(=O)c1cnn2c(C)c(Cc3cccc(C)c3)c(C)nc12 do in these assays?
CBX7 AlphaScr: 1.12

Results for Cc1ccn2c(NC3CCCCC3)c(-c3cccnc3)nc2c1 ?
CBX7 AlphaScr: 1.09

What do the screens show for `Fc1ccc(-c2csc(Nc3ccc4c(c3)OCO4)n2)cc1`?
CBX7 AlphaScr: 0.385*!

What do the screens show for `COc1ccc(OC)c(CNc2sc3c(c2C(=O)Nc2cc(OC)ccc2OC)CCCC3)c1`?
CBX7 AlphaScr: 0.579

How did Cc1ccc2c(c1)-c1c(cnn1CC(=O)N(C)C1CCCCC1)CO2 do in these assays?
CBX7 AlphaScr: 1.05

How did CCOC(=O)c1nc(Nc2cccc(Cl)c2)c2ccccc2n1 do in these assays?
CBX7 AlphaScr: 1.02

Results for COc1ccc(-c2csc(Nc3ccccc3OC)n2)cc1F ?
CBX7 AlphaScr: 1.01

Results for Nc1nonc1-c1noc(-c2ccccc2Cl)n1 ?
CBX7 AlphaScr: 1.03

How did CCCC1CCC(c2ccc(-c3noc(-c4ccc(O)c(F)c4)n3)cc2)CC1 (stereo not given) do in these assays?
CBX7 AlphaScr: 0.493*

How did COc1ccc(NC2c3ccccc3C(=O)N2Cc2ccccc2Cl)cc1 (stereo not given) do in these assays?
CBX7 AlphaScr: 0.821

How did Cc1cccc(CSc2nc3ccncc3n2Cc2ccccc2C)c1 do in these assays?
CBX7 AlphaScr: 0.81

How did Cc1nc2c(C(=O)NC3CCCCC3)cnn2c(C)c1Cc1ccc(F)cc1Cl do in these assays?
CBX7 AlphaScr: 1.06

How did O=c1nc(-c2ccccc2)c2cc(Br)ccc2[nH]1 do in these assays?
CBX7 AlphaScr: 0.954

How did Cc1ccc(NC2=NS(=O)(=O)c3ccccc32)c(C)c1 do in these assays?
CBX7 AlphaScr: 0.969

Results for COc1cccc(-c2nc(-c3cccc(C)c3)no2)c1OC ?
CBX7 AlphaScr: 1.25

Results for CCCCN(CC)CCCNC(=O)c1ccc2c(c1)N(Cc1c(F)cccc1Cl)C(=O)CS2 ?
CBX7 AlphaScr: 1.05

What do the screens show for `Cc1cccc(N2CCN(C(=O)CC(C(=O)N3CCc4ccccc43)n3ccnc3)CC2C)c1` (stereo not given)?
CBX7 AlphaScr: 0.512

How did COc1ccc(-c2[nH]c(-c3cc(OC)c4c(c3)OCO4)nc2-c2ccccc2)cc1 do in these assays?
CBX7 AlphaScr: 0.678

What do the screens show for `Cc1ccc(Oc2ccc(N3C(=O)c4ccc(NC(=O)c5ccccc5)cc4C3=O)cc2)cc1`?
CBX7 AlphaScr: 1.01
